High-throughput results (PubChem)
Compounds with a hit are over-represented: about 11% of the library has one in this group of screens.
HP1b chromo inh: HTS for Inhibitors of HP1-beta Chromodomain Interactions with Methylated Histone Tails; Chromobox protein homolog 1 (Homo sapiens), P83916; AlphaScreen HP1-beta / biotin-H3K9me3 peptide binding; Potency, µM (top dose mostly 114 µM), for the others: at the top dose activity change, negative = inhibition, usual class: inhibitors; 390,000 compounds, 0.56% hits; further: potency means the concentration at half of the fitted maximal effect; nearly all actives have a fitted effect of over 70% in size
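AlphaScreen: HP1-beta (50 nM) preformed 30 min with biotin-H3(1-18)K9me3 peptide (50 nM) in PBS pH 7.4, 0.01% Tween-20. Compound added for 30 min at RT, then streptavidin donor/nickel chelate acceptor beads (10 ug/mL) for 30 min.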
PI5P4K alpha inh: qHTS for Inhibitors of phosphatidylinositol 5-phosphate 4-kinase (PI5P4K); Phosphatidylinositol 5-phosphate 4-kinase type-2 alpha (Homo sapiens), P48426; PI5P4Kalpha enzyme, ADP-Glo luminescence, 60 min; hits give low values; max response, %; 330,000 compounds, 1.2% hits; AID 652105, 2013; active means max response of -50% or lower; inconclusive means between -30% and -50%; inactive means -30% or higher; further: value at the top dose of about 77 µM; on the % scale 0 is the no-effect control and ±100 the full control effect
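PI5P4Kalpha ADP-Glo assay; 5 microM ATP final; 60 min RT reaction; HEPES pH 7.4/EGTA/CHAPS, 5% DMSO; controls lacking substrate or enzyme; luminescent end-point.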
BAZ2B inh: qHTS Assay for Inhibitors of BAZ2B; Bromodomain adjacent to zinc finger domain protein 2B (Homo sapiens), Q9UIF8; AlphaScreen BAZ2B-H3K14Ac peptide displacement; Potency, µM (doses to about 114 µM), for inactives: at the top dose activity change, negative = inhibition, actives largely listed as inhibitors; 360,000 compounds, 4.4% hits; AID 504333, 2011; further: potency means the concentration at half of the fitted maximal effect; on the % scale 0 is the no-effect control and ±100 the full control effect; nearly all actives have a fitted effect of over 60% in size
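Inhibition is scored as reduced AlphaScreen emission. The BAZ2B/b-H3(5-23)K14Ac complex (50 nM each) in PBS pH 7.4, 0.01% Tween-20 meets compound (up to 110 uM) for 30 min at RT before bead addition.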
G9a block: qHTS Assay for Inhibitors of Histone Lysine Methyltransferase G9a; Potency, µM (highest dose often 102 µM), inactives show at the top dose activity, negative = inhibition, usual class: inhibitors; Histone-lysine N-methyltransferase EHMT2 (Homo sapiens), Q96KQ7; 350,000 compounds, 8.8% hits; G9a H3K9 monomethylation, AlphaScreen, 2 h; further: potency means the concentration at half of the fitted maximal effect; on the % scale 0 is the no-effect control and ±100 the full control effect; nearly all actives have a fitted effect of over 75% in size
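Chemiluminescent proximity detection of H3K9 monomethylation, read after 10 min bead incubation in the dark. Reaction: 20 nM G9a, 500 nM biotin-H3K9 peptide, 20 uM SAM cofactor, 2 h, room temperature, following 15 min enzyme-compound preincubation.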
JMJD2A Tudor inh: qHTS Assay for Inhibitors of JMJD2A-Tudor Domain; AlphaScreen JMJD2A-Tudor / H3K4me3 peptide binding; 390,000 compounds, 4.4% hits; Potency, µM (doses to about 114 µM), inactives show top-dose activity change, negative = inhibition, most hits filed as inhibitors; further: potency means the concentration at half of the fitted maximal effect; on the % scale 0 is the no-effect control and ±100 the full control effect; nearly all actives have a fitted effect of over 50% in size
L3MBTL1 block: qHTS Assay for the Inhibitors of L3MBTL1; Lethal(3)malignant brain tumor-like protein 1 (Homo sapiens), Q9Y468; AlphaScreen L3MBTL1–H3K9me1 peptide binding; Potency, µM (series often up to 57.1 µM), for inactives: at the highest dose activity, negative = inhibition, usual class: inhibitors; 230,000 compounds, 0.66% hits; AID 485360, 2010; further: potency means the concentration at half of the fitted maximal effect; on the % scale 0 is the no-effect control and ±100 the full control effect; nearly all actives have a fitted effect of over 60% in size
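L3MBTL1 (50 nM) pre-complexed 30 min with biotinylated H3(1-15)K9me1 peptide (75 nM), then compounds added for 30 min at room temperature; AlphaScreen streptavidin donor/nickel chelate acceptor beads (10 ug/mL final) read after 30 min dark incubation.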
* marks the source's active call; other numbers are inactive results; ? = inconclusive; / = not tested or not shown; ! = not active in a repeat; [ ] = another dose, or the depositor's remark. Unless noted, the call rests on the fitted dose curve; in most records, active means well fitted inhibition curve with a large enough effect; inconclusive means small, poorly fitted or top-dose-only effect; inactive means no such curve, though single readings can be large or run the other way.

SMILES | HP1b chromo inh | PI5P4K alpha inh | BAZ2B inh | G9a block | JMJD2A Tudor inh | L3MBTL1 block
Cn1cc(Br)c(C(=O)Nc2sc3c(c2C#N)CCC3)n1 | -16% | -12 | 0% | 35µM* | -24% | -8%
CC1=C/C(=C\c2ccc3c(c2)OCO3)C(=O)S1 | -11% | 0 | ? | 25µM* | ? | -11%
O=C(N/N=C/c1ccc(-c2ccc(Cl)c(C(=O)O)c2)o1)c1cc2c(ccc3ccccc32)o1 | ? | -80* | 28µM* | / | -8%[11.4 µM] | /
O=c1c(-c2c(O)cc(O)c3c(=O)cc(-c4ccc(O)cc4)oc23)c(-c2ccc(O)cc2)oc2cc(O)cc(O)c12 | -22% | -83* | 28µM* | ? | 50µM* | /
CCn1c(=S)[nH]c2ccccc21 | 1% | 3 | -22% | 2.8µM* | 79µM* | /
O=C(CN1CCOCC1)N1CCc2ccccc2C(c2ccccc2)C1 (configuration not stated) | 41% | -9 | -7% | ? | -2% | 35%
CCCCN(C)CCNC(=O)c1ccc2c(c1)NC(=O)CN2 | 2% | / | 0% | 3%[59 µM] | 1% | /
CCOC(=O)c1c(NC(=O)COc2ccccc2Br)sc2c1CCCCC2 | -6% | / | 14% | 10µM* | -5% | /
COc1ccccc1CN1CCNC(=O)C1=O | 23% | / | -14% | 6%[12.7 µM] | -10% | /
Cc1ccccc1OCC(=O)Nc1ccc(OCc2cc(=O)n3ccccc3n2)cc1 | 25%[57 µM] | / | 2% | -13%[59 µM] | -18% | /
COc1ccc(C)cc1NC(=O)Cn1cc(S(=O)(=O)N2CCC(C)CC2)c2ccccc2c1=O | 23% | / | -19% | -23%[59 µM] | -19% | /
CCOc1ccccc1NC(=O)COC(=O)c1c[nH]c2ccccc12 | 6% | -7 | 6% | 50µM* | -6% | 7%
O=C(CC(Nc1ccc(Cl)cc1)C(=O)O)c1ccccc1 (configuration not stated) | 30% | -6 | -2% | 2.2µM* | -9% | -5%
O=C(Nc1cccnc1)c1cc2c(ccc3ccccc32)o1 | 11% | -4 | 79µM* | ? | 56µM* | /
CCN(CC)S(=O)(=O)c1cccc(-c2n[nH]c(=S)n2Cc2ccccc2)c1 | 37% | 3 | -36% | 0.89µM* | ? | -13%
COc1ccc(CN2C(=O)Cc3c2nc(N)c2c(N)nc(N4CCCCC4)c(C#N)c32)cc1 | / | / | -34% | ? | / | -3%
CC(=O)Oc1c(C)c(OC(C)=O)c2c(c1C(C)=O)OC1CC(=O)C(C(C)=O)=C(O)C21C (configuration not stated) | 21% | 5 | ? | -3%[12.7 µM] | -22% | /
COC(=O)c1ccc(C(=O)OC)c(NC(=O)CSc2cccc[n+]2[O-])c1 | ? | ? | -3% | / | 45µM* | 15%
Cc1cc[n+](-c2[nH]c(=O)sc2/C=N/N=C(\[O-])c2ccncc2)cc1 | 39% | -7 | 56µM* | -12% | -11% | /
O=C(NCCc1ccc2c(c1)OCCO2)c1cc(S(=O)(=O)N2CCCC2)ccc1Cl | 25% | 0 | -15% | 40µM* | -15% | 23%
c1ccc(CCCN2CCN(c3ccccn3)CC2)cc1 | ? | 2 | ? | 40µM* | 25µM* | -5%
O=c1c(-c2cc(F)cc(F)c2)nc2cncnc2n1Cc1ccccc1 | / | / | / | 1%[0.501 µM] | / | /
CCOC(=O)/C(C#N)=C\c1cc(OC)c(OC)cc1[N+](=O)[O-] | ? | -70* | -12% | 19%[0.501 µM] | 11µM* | 2%
Cc1ccccc1NC(=O)c1c(C)oc2ccc(O)c(CN3CCOCC3)c12 | 5% | / | -11% | -31%[59 µM] | -23% | /
CCOc1cc(N2CCOCC2)c(OCC)cc1NC(=O)CN1CCC(Cc2ccccc2)CC1 | 25µM* | 2 | 32µM* | 50µM* | 22µM* | -8%
SMILES | HP1b chromo inh | PI5P4K alpha inh | BAZ2B inh | G9a block | JMJD2A Tudor inh | L3MBTL1 block
Cc1ccccc1CN1CCN(Cc2ccccc2C(F)(F)F)CC1 | -32% | / | 28µM* | 2.8µM* | 2.8µM* | /
Nc1[nH]n(-c2ccccc2)c(=O)c1N=Nc1ccccc1[N+](=O)[O-] | 0% | / | -25% | -11% | -21% | /
O=C(Nc1ccccc1Br)C(Cc1ccccc1)NS(=O)(=O)c1cccc2nsnc12 (configuration not stated) | 23% | / | / | -44%[59 µM] | -29% | /
COc1ccc(-c2cc(=Nc3ccc(C(=O)O)cc3)c3cc(C)ccc3o2)cc1 | -4% | 0 | / | ? | ? | /
Cc1ccc(-c2n[nH]c(=S)n2/N=C/c2ccncc2)cc1 | -16% | 15 | -12% | 1.6µM* | ? | /
COc1ccc(CN(C(=O)/C=C/c2ccco2)C2CCS(=O)(=O)C2)cc1 (configuration not stated) | 3% | ? | 50µM* | 50µM* | ? | -26%
Nc1ccc2c(c1)Nc1ccccc1CC2 | -32% | 9 | 28µM* | / | 50µM* | -12%
Cc1ccc(S(=O)(=O)CCC(=O)Nc2ccc3c(c2)OCO3)cc1 | 7% | 0 | 4% | 18%[12.7 µM] | -8% | -10%
N#C/C(=C/c1ccc(N2CCCCC2)cc1)c1cccc(F)c1 | ? | 3 | -35% | 4%[59 µM] | ? | -7%
O=c1c(-c2ccccc2)c(O)c2cccc3c2n1CCC3 | 53% | -6 | -38% | 40µM* | 15% | 8%
Cc1ccc(S(=O)(=O)N2CC3(C)CN(S(=O)(=O)c4ccc(C)cc4)CC(C)(C2)C3=O)cc1 | 56% | / | 3% | -5%[12.7 µM] | -1% | 3%
CCOc1ccccc1C1CC(=O)Oc2c1c(=O)n(C)c1ccccc21 (configuration not stated) | 25% | / | -15% | 8%[59 µM] | 5% | /
COc1cc2oc(=O)c(CC(=O)NCc3ccc(OC)c(OC)c3)c(C)c2cc1Cl | 34% | / | -1% | 7%[59 µM] | -2% | /
Cc1ccc(-n2nc(C)c(Sc3ccccc3[N+](=O)[O-])c2N)cc1 | ? | -19 | 35µM* | 10µM* | ? | -20%
Cc1nn(-c2ccccc2)c(N2CCCC2)c1/C=N/Nc1ccc(S(=O)(=O)Nc2ccccc2)cc1[N+](=O)[O-] | ? | -12 | ? | ? | 5µM* | -16%
c1ccc2[nH]c(SCc3cn4cccnc4n3)nc2c1 | 27% | -10 | -7% | 14µM* | 4% | -4%
COc1ccccc1NC(=S)c1ccccc1 | -27% | -9 | -10% | 7.9µM* | -21% | -14%
Nc1cccc2cc(S(=O)(=O)O)ccc12 | -8%[57 µM] | ? | / | / | 50µM* | /
COc1ccccc1C(=O)OCc1cc(=O)n2nc(C3CCCCC3)sc2n1 | 144% | / | 2% | -13%[59 µM] | -33% | /
Oc1cccc(C2c3[nH]c4ccccc4c3CCN2Cc2ccoc2)c1 (configuration not stated) | -16% | 2 | ? | -39% | ? | ?
N#C/C(=C/c1ccccc1[N+](=O)[O-])c1nnc2n1CCCCC2 | 20% | 1 | -4% | -3%[59 µM] | 16% | -2%
